From PubChem BioAssay (Tox21) come the findings set out here.

Test [1] is described as follows: qHTS assay for small molecule agonists of the p53 signaling pathway (AID 651631; calls by dose curve; note: nearly all actives have a fitted effect of over 15% in size; note: potency is the fitted concentration of half-maximal effect). In a few lines:
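Readout was fluorescence from the LiveBLAzer FRET substrate, applied for 2 h at room temperature after 16 h compound exposure at 37 °C. Cells were the p53RE-bla HCT-116 line, with beta-lactamase driven by p53 response elements.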

Test [2] in a line: qHTS assay for small molecules that induce genotoxicity in human embryonic kidney cells expressing luciferase-tagged ATAD5 (AID 651632). Note: nearly all actives have a fitted effect of over 15% in size. A digest of the protocol: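 Quantitative HTS in HEK293T expressing luciferase-tagged ATAD5, whose levels rise upon DNA damage. Exposure ran 16 hr at 37C and 5% CO2, with luminescence read 30 min after Amplite addition at room temperature.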
The nature of test [3]: qHTS assay for small molecules that induce genotoxicity in human embryonic kidney cells expressing luciferase-tagged ATAD5 - cell viability (AID 651634; calls by dose curve; note: nearly all actives have a fitted effect of over 25% in size). A digest of the protocol:
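After 15.5 hr incubation with compound at 37C, 5% CO2, HEK293T ATAD5-luciferase cells received CellTiter-Fluor reagent; fluorescence intensity was quantified following 30 min at 37C.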

Test [4] in a line: qHTS assay for small molecule disruptors of the mitochondrial membrane potential - cell viability (AID 720634; calls by dose curve;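 note: human HepG2 liver cancer cells; series mostly up to about 83 µM; nearly all actives have a fitted effect of over 20% in size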). A digest of the protocol:
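ATP-based luminescent viability readout (CellTiter-Glo, 30 min, room temperature) in HepG2 cells multiplexed with the m-MPI membrane potential dye; compound exposure lasted 1 hr at 37 C.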

Test [5] is described as follows: qHTS assay for small molecule disruptors of the mitochondrial membrane potential (AID 720635). Note: potency is the fitted concentration of half-maximal effect. In a few lines: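 HepG2 cells (2,000/well) attached overnight at 37C, then took compound for 1 hr at 37C, 5% CO2. Mito-MPS dye was added for 30 min; fluorescence was read at 490/535 nm (monomers) and 540/590 nm (aggregates).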
Test [6] can be described thus: qHTS assay to test for compound auto fluorescence at 590 nm (red) in HepG2 cells (AID 720674). A digest of the protocol: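 Intrinsic compound fluorescence in the red window (Ex/Em 540/590 nm) is measured in attached HepG2 cells exposed for 1 hr, DMSO vehicle as baseline, benchmarked to Rose Bengal sodium.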
A short description of test [7]: qHTS assay to test for compound auto fluorescence at 535 nm (green) in HepG2 cells (AID 720675).
Test [8] can be described thus: qHTS assay to test for compound auto fluorescence at 460 nm (blue) in HEK293 cells (AID 720678). In a few lines:
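HEK293 cells (2,000 per well, medium with 10% dialyzed FBS) attached for 4-5 hr at 37C, then received compound and stood overnight at 37C, 5% CO2. Blue fluorescence was read at Ex/Em 405/460 nm and expressed relative to triamterene.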

Test [9] is described as follows: qHTS assay to test for compound auto fluorescence at 590 nm (red) in HEK293 cells (AID 720679). In a few lines: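 HEK293 cells (2,000/well, medium with 10% dialyzed FBS) attached for 4-5 hr at 37C, received 23 nL compound and were incubated overnight at 37C, 5% CO2. Red fluorescence was then read at 540/590nm Ex/Em, referenced to Rose Bengal sodium.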
A short description of test [10]: qHTS assay to test for compound auto fluorescence at 535 nm (green) in HEK293 cells (AID 720680).
A short description of test [11]: qHTS assay to test for compound auto fluorescence at 460 nm (blue) in HEK293 cell free culture (AID 720681). A digest of the protocol: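 Test compounds were pinned into cell-free culture medium (DMEM with 10% FBS) and fluorescence was read directly at Ex/Em 405/460 nm. Signals were expressed as fluorescence equivalents of triamterene, with DMSO vehicle as control.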

The nature of test [12]: qHTS assay to test for compound auto fluorescence at 590 nm (red) in HEK293 cell free culture (AID 720683). A digest of the protocol:
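Tox21 10K library compounds were pinned into cell-free DMEM with 10% FBS and fluorescence was read at excitation 540 nm. Activity is expressed as Rose Bengal sodium equivalency.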

The nature of test [13]: qHTS assay to test for compound auto fluorescence at 590 nm (red) in HepG2 cell free culture (AID 720684). A digest of the protocol: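 Readout: intrinsic compound fluorescence at 590 nm emission after 540 nm excitation, scaled to Rose Bengal sodium. Matrix was cell-free MEM with 10% FBS; DMSO vehicle wells served as control.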
Test [14] can be described thus: qHTS assay to test for compound auto fluorescence at 460 nm (blue) in HepG2 cell free culture (AID 720685). In a few lines: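 Cell-free plates of MEM plus 10% FBS received 23 nL compound or DMSO vehicle; blue-channel (405/460 nm) intensity scored against triamterene as reference fluorophore.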
Test [15] in a line: qHTS assay to test for compound auto fluorescence at 535 nm (green) in HepG2 cell free culture (AID 720686).
Test [16] is described as follows: qHTS assay to test for compound auto fluorescence at 460 nm (blue) in HepG2 cells (AID 720687). In a few lines:
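Cells (2,000/well in MEM with 10% FBS) attached overnight at 37 C, then were exposed to compound or DMSO for 1 hr at 37 C, 5% CO2. Fluorescence read at Ex/Em 405/460 nm, expressed as triamterene-equivalent signal.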

Test [17] concerns the target Glucocorticoid receptor (Homo sapiens) (UniProt P04150). Nature of the test: qHTS assay to identify small molecule agonists of the glucocorticoid receptor (GR) signaling pathway (AID 720691; active = well fitted activation curve with a large enough effect in the signal ratio in the repeat runs, not every such curve was filed as active; the % refers to the signal ratio). In a few lines: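 Cells: GR-bla HeLa, endogenous GR with stably integrated GRE-beta-lactamase reporter. Treatment 18 h, 37 C, compounds delivered in DMSO. Detection via LiveBLAzer B/G FRET substrate, 2 h RT, fluorescence intensity.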

For test [18] the target is unchanged. In words: qHTS assay to identify small molecule antagonists of the glucocorticoid receptor (GR) signaling pathway (AID 720692; active = well fitted inhibition curve with a large enough effect in the signal ratio in the repeat runs, not every such curve was filed as active; the % refers to the signal ratio). A digest of the protocol: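 Quantitative HTS in antagonist format: HeLa cells expressing endogenous GR and a stably integrated GRE-bla reporter, stimulated with 5 nM dexamethasone (final) alongside test compounds for 18 h.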
A short description of test [19]: qHTS assay for small molecule agonists of the p53 signaling pathway - cell viability (AID 651633; calls by dose curve; note: series mostly up to about 83 µM; nearly all actives have a fitted effect of over 30% in size). A digest of the protocol: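 p53RE-bla cells, seeded at 4,000 per well and rested 5 h at 37 C/5% CO2, received compounds in DMSO for 16 h at 37 C. CellTiter-Glo was then added, and luminescence was read after 30 min at room temperature to gauge cytotoxicity.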
Test [20] can be described thus: qHTS assay to test for compound auto fluorescence at 535 nm (green) in HEK293 cell free culture (AID 720682). In a few lines: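 Compounds were pin-transferred into cell-free DMEM with 10% FBS, and green fluorescence was read at excitation 485 nm and emission 535 nm. Intensities were expressed as fluorescein-equivalent values.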

Values joined by “and” are separate entries in the source; they are usually repeats but may differ in a detail not shown here. Identical values can stand only once. A number with no mark means an inactive call. Inconclusive results are not listed. Active and inactive are the calls of the source. Unless noted, calls come from the whole dose curve; as a rule, active = well fitted curve in the direction sought with a large enough effect in the repeat runs; inconclusive = weak or mixed curves; inactive = no such curve, though single readings can be large; an effect the other way counts as inactive or inconclusive.
% is set by controls: 0 for no effect and ±100 for the full control effect.

Sequence of Glucocorticoid receptor (Homo sapiens) (P04150 whole entry, looked up): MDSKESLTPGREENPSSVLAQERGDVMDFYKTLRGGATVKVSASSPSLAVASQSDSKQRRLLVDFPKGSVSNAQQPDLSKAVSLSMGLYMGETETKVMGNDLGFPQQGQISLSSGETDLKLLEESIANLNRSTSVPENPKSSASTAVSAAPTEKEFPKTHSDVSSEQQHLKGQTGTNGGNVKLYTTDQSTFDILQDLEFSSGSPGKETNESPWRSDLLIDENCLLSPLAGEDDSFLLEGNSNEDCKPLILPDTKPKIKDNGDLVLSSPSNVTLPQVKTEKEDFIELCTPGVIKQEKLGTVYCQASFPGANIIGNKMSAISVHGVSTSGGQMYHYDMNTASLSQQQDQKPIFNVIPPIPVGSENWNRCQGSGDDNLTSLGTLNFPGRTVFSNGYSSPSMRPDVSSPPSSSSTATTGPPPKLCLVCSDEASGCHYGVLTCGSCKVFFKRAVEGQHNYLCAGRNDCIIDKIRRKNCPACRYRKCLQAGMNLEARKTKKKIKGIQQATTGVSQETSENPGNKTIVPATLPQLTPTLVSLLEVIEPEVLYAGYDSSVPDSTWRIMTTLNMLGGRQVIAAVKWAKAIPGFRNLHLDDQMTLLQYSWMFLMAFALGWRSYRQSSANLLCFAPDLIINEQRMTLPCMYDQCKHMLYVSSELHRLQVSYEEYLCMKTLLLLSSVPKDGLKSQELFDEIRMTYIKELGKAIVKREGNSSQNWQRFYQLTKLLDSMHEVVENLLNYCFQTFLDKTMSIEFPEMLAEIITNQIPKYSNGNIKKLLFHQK

For the molecule `NC[C@H]1O[C@H](O[C@H]2[C@H](O)[C@@H](O[C@H]3O[C@H](CO)[C@@H](O)[C@H](N)[C@H]3O)[C@H](N)C[C@@H]2N)[C@H](O)[C@@H](O)[C@@H]1O`, the Potency result in test [1], in test [2], in test [3], in [4], in [17] and in test [18] was “inactive” each time. In test [5], the ratio activity, negative = MMP loss was 0.685% [at 8.08 µM]. The fluorescence, relative to Rose Bengal in test [6] was -0.029% [at 18.6 µM] and 0.338% [at 3.72 µM]. The fluorescence, % of fluorescein control in [7] is -0.0979% [at 18.6 µM] and 0.0187% [at 3.72 µM]; in test [15], -0.0088% [at 18.6 µM] and 0.0013% [at 3.72 µM]. Moreover, the fluorescence, % of triamterene in [8] is 0.0195% [at 18.6 µM] and -0.0441% [at 3.72 µM]. The fluorescence, % of fluorescent control in test [9] was 0.0121% [at 18.6 µM] and -0.0907% [at 3.72 µM]; in test [11] it was 0.0354% [at 18.6 µM] and -0.129% [at 3.72 µM]; in [12], 0.0769% [at 18.6 µM] and -0.256% [at 3.72 µM]; in [14], -0.077% [at 18.6 µM] and 0.036% [at 3.72 µM]; in test [16], 0.0301% [at 18.6 µM] and -0.0315% [at 3.72 µM]. Further, the fluorescence, % of fluorescein in test [10] is -0.0192% [at 18.6 µM] and 0.0982% [at 3.72 µM]. The fluorescence, % of Rose Bengal in test [13] was -0.276% [at 18.6 µM] and 0.0159% [at 3.72 µM].

Consider `C#CCOC(=O)[C@@H](C)Oc1ccc(Oc2ncc(Cl)cc2F)cc1`, for which the Potency result in test [1], in test [2], in test [19], in test [3], in test [8] and in test [11] was “inactive” throughout. The Potency result in test [14] and in [17] was “inactive” throughout. For the same molecule, the outcome in [6], in test [7], in [10], in [20], in test [12] and in test [13] was inactive. For the same molecule, the molecule was classed as inactive in [15].

Turning to `CC1=CCC(C(C)C)C=C1` (stereo not drawn), the Potency result in test [1], in test [2], in test [19], in test [3], in test [8] and in [14] was “inactive” each time. Also, the Potency entry in test [16] was “inactive”. Moreover, the molecule was classed as inactive in test [6], in test [7], in [9], in test [10], in test [12] and in test [13]. Besides, the result in test [15] was inactive.

For `Cc1ccc2c(ccc3ccccc32)c1`, the Potency entry in test [1], in test [2], in test [19], in [3], in test [8] and in test [11] was “inactive” throughout. In addition, the Potency result in test [14] and in test [16] was “inactive” each time. Further, the call in [6], in test [7], in test [9], in [10], in test [20] and in test [12] was inactive. In addition, the call in test [13] and in [15] was inactive.

Turning to `CCOc1ccc(NC(=O)CC(C)=O)cc1`, the Potency entry in test [2], in test [19], in test [3], in [4], in [5] and in test [8] was “inactive” each time. In addition, the Potency entry in test [11], in test [14], in test [16], in test [17] and in test [18] was “inactive” in each case. In addition, the molecule was called inactive in test [6], in test [7], in test [9], in test [10], in test [12] and in [15].

In the case of `CCCCOC(=O)c1ccccc1C(=O)OCC(CC)CCCC` (stereo not drawn), the Potency in test [1] is 54.5 µM (active). Moreover, the Potency entry in test [2], in test [19], in [3], in test [8], in test [11] and in test [14] was “inactive” each time. The Potency result in test [16] and in [17] was “inactive” in each case. The outcome in [6], in test [7], in test [10], in [20], in test [12] and in test [13] was inactive. The call in [15] was inactive.

As to `CC(C)(C)c1cc(CO)cc(C(C)(C)C)c1O`, the Potency result in [2], in [19], in [3], in test [4], in test [8] and in test [11] was “inactive” in each case. The Potency entry in [14], in test [16] and in test [17] was “inactive” throughout. Besides, in test [5], the Potency is 49.5 µM (active). Further, the molecule was called inactive in test [6], in [7], in test [10], in test [20], in [12] and in test [13]. The molecule was classed as inactive in test [15].
